This is an account of results in the supplement of paper PMC6658780.

The test system of this experiment is Escherichia coli ATCC BAA-2469. Description: percent growth inhibition of drug + antibiotic vs DMSO control; higher = more growth inhibition. Here is the method: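 Prestwick drugs tested at 20 uM and 7 uM with an antibiotic at 0.125x MIC (16 mg/L when MIC >128 mg/L) against E. coli ATCC BAA-2469 (NDM-1) in CAMHB, 384-well plates, duplicate runs. Percent growth inhibition was computed from OD600 (24 h minus 0 h) relative to DMSO wells. Drug + DMSO-only wells are also given. […]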

Setting [1] is: antibiotic (0.125x MIC): ciprofloxacin, 7 µM.
Where [2] appears, read: antibiotic (0.125x MIC): ciprofloxacin, 20 µM.
Setting [3] is: antibiotic (0.125x MIC): gentamicin, 7 µM.
The mark [4] stands for this setting: antibiotic (0.125x MIC): gentamicin, 20 µM.
Setting [5] is: antibiotic (0.125x MIC): meropenem, 7 µM.
The mark [6] stands for this setting: antibiotic (0.125x MIC): meropenem, 20 µM.

Where a name gives a salt, the structure may show the parent alone. ± gives the standard deviation of the averaged measurements.

On to `Nc1nc(F)nc2c1ncn2[C@@H]1O[C@H](CO)[C@@H](O)[C@@H]1O` [Fludarabine], for which the percent growth inhibition runs as follows: under setting [1], 36.5 ± 11%; under setting [2], 58.8 ± 3.8%; under setting [3], 31.6 ± 1.3%; under setting [4], 65.8 ± 12%; under setting [5], 28.2 ± 5.7%; under setting [6], 64.4 ± 8%.

Turning to `O=C(N[C@H](CO)[C@H](O)c1ccc([N+](=O)[O-])cc1)C(Cl)Cl` [Chloramphenicol], the percent growth inhibition is, setting by setting: under setting [1], 18.4 ± 4.5%; under setting [2], 92.4 ± 9.2%; under setting [3], 38.6 ± 9.3%; under setting [4], 102 ± 3.6%; under setting [5], 40.2 ± 7%; under setting [6], 89.3 ± 10%.

With `O=C1NCCN1c1ncc([N+](=O)[O-])s1` [Niridazole], the percent growth inhibition under setting [1] amounted to 45 ± 5.1%; the percent growth inhibition under setting [2] was found to be 86.8 ± 14%; the percent growth inhibition under setting [3] came to 30.939 ± 0.024%; the percent growth inhibition under setting [4] was found to be 99.9 ± 3.3%; the percent growth inhibition under setting [5] was 42.4 ± 9.2%; the percent growth inhibition under setting [6] was determined as 85.3 ± 15%.

With `CN(C)c1ccc(O)c2c1C[C@H]1C[C@H]3[C@H](N(C)C)C(O)=C(C(N)=O)C(=O)[C@@]3(O)C(O)=C1C2=O` [Minocycline hydrochloride], the percent growth inhibition was determined as 36.9 ± 6.3% under setting [1], 101 ± 3.3% under setting [2], 38.6 ± 5.5% under setting [3] and 84.6 ± 15% under setting [4].

For `CS(=O)(=O)c1ccc([C@@H](O)[C@@H](CF)NC(=O)C(Cl)Cl)cc1` [Florfenicol], the percent growth inhibition under setting [1] amounted to 35.4 ± 4.7% and the percent growth inhibition under setting [2] is 88.8 ± 2.8%.

Consider `OC(CCN1CCCC1)(c1ccccc1)C1CCCCC1` (stereo unspecified) [Procyclidine hydrochloride], for which the percent growth inhibition came out at 10.9 ± 16% under setting [1] and 8.13 ± 9.2% under setting [2].

Turning to `CC(=O)c1ccc2c(c1)N(CCCN1CCC(CCO)CC1)c1ccccc1S2` [Piperacetazine], the percent growth inhibition under setting [3] turned out to be 2.86 ± 2.4%.

On to `C#C[C@]1(O)CC[C@H]2[C@@H]3CCC4=C(CCC(=O)C4)[C@H]3CC[C@@]21C` [Norethynodrel], for which the percent growth inhibition under setting [3] was 4.39 ± 3.6%.

Regarding `CO[C@H]1/C=C/O[C@@]2(C)Oc3c(C)c(O)c4c(c3C2=O)C2=NC3(CCN(CC(C)C)CC3)NC2=C(NC(=O)/C(C)=C\C=C\[C@H](C)[C@H](O)[C@@H](C)[C@@H](O)[C@@H](C)[C@H](OC(C)=O)[C@@H]1C)C4=O` [Rifabutin], the percent growth inhibition was 86.11 ± 0.8% under setting [3], 114 ± 20% under setting [4], 97.8 ± 1.9% under setting [5] and 111 ± 12% under setting [6].

`NC(=O)N/N=C/c1ccc([N+](=O)[O-])o1` [Nitrofural]: the percent growth inhibition under setting [3] is 8.48 ± 6.7% and the percent growth inhibition under setting [5] worked out at 4.64 ± 4%.

Consider `N[C@@H]1CCCCN(c2c(F)cc3c(=O)c(C(=O)O)cn(C4CC4)c3c2Cl)C1` [Besifloxacin hydrochloride], for which the percent growth inhibition is, setting by setting: under setting [3], 6.28 ± 5.6%; under setting [5], 2.23 ± 6.8%.

In the case of `Cc1cccc(C)c1NC(=O)C1CCCCN1C` (stereo unspecified) [Mepivacaine hydrochloride], under setting [4], the percent growth inhibition worked out at 1.04 ± 3.1%.

`Nc1c2ccccc2nc2ccccc12` [Aminacrine]: the percent growth inhibition is, setting by setting: under setting [5], 13.7 ± 12%; under setting [6], 40.9 ± 17%.

For `CS(=O)(=O)c1ccc([C@@H](O)[C@@H](CO)NC(=O)C(Cl)Cl)cc1` [Thiamphenicol], the percent growth inhibition runs as follows: under setting [5], 7.39 ± 2.1%; under setting [6], 30.4 ± 14%.
